Most compounds without a hit are left out; they make up all but 4.4% or so of the library.
D1 antag – Antagonist of Human D 1 Dopamine Receptor: qHTS; D(1A) dopamine receptor (Homo sapiens), P21728; HEK293 TREx D1 cells, calcium flux, dopamine EC80; stronger effect = lower value; activity change, negative = inhibition, % at 10 µM; 3.2% of 360,000 active; AID 504652, 2011; in the data active = activity change below about -30%; also: % is scaled to controls: 0 for no effect and ±100 for the full control effect
Target sequence (P21728 whole entry, looked up): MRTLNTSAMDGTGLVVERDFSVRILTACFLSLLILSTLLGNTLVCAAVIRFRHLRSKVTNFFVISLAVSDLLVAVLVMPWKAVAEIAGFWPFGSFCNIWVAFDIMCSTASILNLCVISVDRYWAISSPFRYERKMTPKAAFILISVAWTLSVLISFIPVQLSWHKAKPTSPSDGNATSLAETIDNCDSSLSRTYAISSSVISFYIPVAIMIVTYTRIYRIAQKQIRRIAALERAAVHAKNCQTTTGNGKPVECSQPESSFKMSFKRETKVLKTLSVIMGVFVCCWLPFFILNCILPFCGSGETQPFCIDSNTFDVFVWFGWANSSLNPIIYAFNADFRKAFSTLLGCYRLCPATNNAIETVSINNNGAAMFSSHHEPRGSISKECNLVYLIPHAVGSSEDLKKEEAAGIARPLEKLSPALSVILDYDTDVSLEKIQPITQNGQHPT
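Cells carrying a force-coupled, tetracycline-inducible human D1 receptor report calcium flux. Each well gets a 10 s baseline, compound with 180 s monitoring, then an EC80 dopamine stimulus with a second 180 s kinetic read.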
D1 agonist – Allosteric Agonists of the Human D1 Dopamine Receptor: qHTS; D(1A) dopamine receptor (Homo sapiens), P21728; HEK293 T-REx D1 cells, calcium flux, agonist mode; activation, % at 2 µM; 1% of 360,000 active; also: 0% is about no effect
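Inducible HEK293 T-REx D1 cells, force-coupled to calcium signalling, were plated at 4000 cells/well with tetracycline and held overnight at 30 C. After no-wash calcium dye loading, compound-evoked calcium rise over 180 s flagged agonists.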
TRHR agonist – qHTS for Small Molecule Agonists and Allosteric Enhancers of Human TRH Receptor: Primary Screen for Agonists; Thyrotropin-releasing hormone receptor (Homo sapiens), P34981; TRHR cells, calcium flux fluo-8, FDSS agonist mode; activation, % at 2 µM; 0.18% of 360,000 active; AID 493084, 2011; also: 0% is about no effect
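Steps: seed TRHR cells overnight; add fluo-8 no-wash Ca dye, RT 30 min–1.5 h; record 10 s baseline; pin-transfer compounds; monitor fluorescence 1 cycle/s for the agonist window. Calcium increases flag candidate agonists.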
TRHR PAM – qHTS for Small Molecule Agonists and Allosteric Enhancers of Human TRH Receptor: Primary Screen for Enhancers; enhancement, % at 2 µM; Thyrotropin-releasing hormone receptor (Homo sapiens), P34981; 0.66% of 360,000 active; AID 493056, 2011; TRHR cells, fluo-8 calcium fluorescence, EC20 TRH enhancement; in the data active = enhancement above about 30%; also: 0% is about no effect
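Enhancer read-out: after compound pinning and an initial kinetic agonist-mode read, an EC20 of TRH (10 nM final) was injected and fluo-8 calcium signal (Ex 480/Em 530) followed at 1 s/cycle for 100 cycles in TRHR-expressing cells.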
USP1 inh – Inhibitors of USP1/UAF1: Primary Screen. Ubiquitin carboxyl-terminal hydrolase 1 (Homo sapiens), O94782. 0.23% of 390,000 active. AID 743255, 2014. Potency, µM (doses to about 57.1 µM), for inactives: at the top dose activity change, negative = inhibition, hits mostly inhibitors. recombinant USP1/UAF1, Ub-Rhodamine cleavage fluorescence; active = well fitted inhibition curve with a large enough effect; also: potency is read from the fitted curve at half-maximal effect; % is scaled to controls: 0 for no effect and ±100 for the full control effect; nearly all actives have a fitted effect of over 60% in size
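In this screen, compounds sit with the deubiquitinase complex (1nM) for 15 min at room temperature before Ub-Rho is added at 150nM final. Fluorescence rise is then followed for 6 reads every 60 seconds.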
D1 potentiator – Potentiators of Human D1 Dopamine Receptor: qHTS | D(1A) dopamine receptor (Homo sapiens), P21728 | HEK293 TREx D1 cells, calcium flux, dopamine EC20 potentiation | potentiation, % at 10 µM | 0.036% of 360,000 active | AID 504651, 2011; in the data active = potentiation above about 30%; also: 0% is about no effect
* marks the source's active call; other numbers are inactive results. Rule as the data show it, unless noted: active = activation above about 30%; inactive = the rest.

What do the screens show for `CN1C(=O)NC(c2ccc(C(F)(F)F)cc2)C2=C1CC(C)(C)CC2=O` (configuration not stated)?
D1 antag: 8; D1 agonist: 32*; TRHR agonist: 0; TRHR PAM: -3; USP1 inh: -2%; D1 potentiator: -1

Results for COc1cccc(NC(=O)c2c(C(=O)Nc3ccccc3)sc3nc(C)cc(=O)n23)c1 ?
D1 antag: 1; D1 agonist: 4; TRHR agonist: 0; TRHR PAM: -11; USP1 inh: 3%; D1 potentiator: 0

What do the screens show for `CCOc1ccc2[nH]c(=O)c(CN(Cc3ccco3)Cc3nnnn3Cc3ccccc3)cc2c1`?
D1 antag: -44*; D1 agonist: 0; TRHR agonist: -1; TRHR PAM: 4; USP1 inh: -7%; D1 potentiator: -9

Results for COc1cc(CC(=O)OCC(=O)NCc2ccc(C)cc2)cc(OC)c1OC ?
D1 antag: 21; D1 agonist: 2; TRHR agonist: 0; TRHR PAM: -3; USP1 inh: -2%; D1 potentiator: 6

How did COc1ccc(C(=O)N2CCC(N3CCN(c4ccccc4)CC3)CC2)cc1OC do in these assays?
D1 antag: -27; D1 agonist: 0; TRHR agonist: -1; TRHR PAM: -4; USP1 inh: -1%; D1 potentiator: -3

Results for c1ccc(COc2ccccc2CNc2nn[nH]n2)cc1 ?
D1 antag: -75*; D1 agonist: 0; TRHR agonist: 0; TRHR PAM: 6; USP1 inh: -14%; D1 potentiator: 9

Results for Cc1cc(C)cc(OCC(=O)Nc2nc3c(s2)CC(C(C)(C)C)CC3)c1 (configuration not stated) ?
D1 antag: -75*; D1 agonist: 8; TRHR agonist: -1; TRHR PAM: 1; USP1 inh: -12%; D1 potentiator: -1

Results for CCN(CC)C(=O)c1cccc(NC(=O)c2ccc3c(=O)n4c(nc3c2)CCC4)c1 ?
D1 antag: -40*; D1 agonist: 1; TRHR agonist: 0; TRHR PAM: 5; USP1 inh: -12%; D1 potentiator: -7

What do the screens show for `COc1ccc(OC)c(S(=O)(=O)N(C)CC(=O)Nc2ccccc2OC)c1`?
D1 antag: -82*; D1 agonist: 2; TRHR agonist: 0; TRHR PAM: 4; USP1 inh: -14%; D1 potentiator: -9

Results for O=C(NCc1ccccn1)c1cc(-c2ccccc2Cl)nc2ccccc12 ?
D1 antag: -32*; D1 agonist: 1; TRHR agonist: 0; TRHR PAM: 0; USP1 inh: -22%; D1 potentiator: 0

How did Cc1ccc(C(=O)Nc2ccc3ncccc3c2)cc1 do in these assays?
D1 antag: -11; D1 agonist: 0; TRHR agonist: 0; TRHR PAM: -9; USP1 inh: -21%; D1 potentiator: -4

What do the screens show for `COc1cccc(-c2nn3c(=O)cc(CN4CCN(S(=O)(=O)c5ccc(C)cc5)CC4)nc3s2)c1`?
D1 antag: 2; D1 agonist: 3; TRHR agonist: 0; TRHR PAM: -2; USP1 inh: -21%; D1 potentiator: -3

What do the screens show for `COc1cc2c(c(OCC(=O)NC(C)C)c1)C(=O)O[C@@H](C)CCCC(=O)CCCCC2`?
D1 antag: -33*; D1 agonist: 0; TRHR agonist: 1; TRHR PAM: 0; USP1 inh: -16%; D1 potentiator: -7

Compound activity: PubChem, National Center for Advancing Translational Sciences (NCATS)
